PubChem BioAssay (NCI)
About 83,000 compounds went through this panel and 20% of them were active in at least one assay; those are over-represented in the sample as a whole.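 Step 1: grow cells in 96-well plates. Step 2: add test compound at a single concentration. Step 3: incubate 48 h. Step 4: record percent growth.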 A number with no mark means an inactive call. Active and inactive are the calls of the source. Rule for the calls: active = growth percent below 10; inactive = the rest.

Columns and labels:
Experiment in all cases: NCI-60 one-dose screen, 48 h (100 = growth as untreated, 0 = no growth, -100 = all killed)
Conditions in all cases: 10 µM unless noted
SK-MEL-2 melanoma = test system: SK-MEL-2 melanoma
EKVX NSCLC = test system: EKVX NSCLC
SN12C renal = test system: SN12C renal
UO-31 renal = test system: UO-31 renal
TK-10 renal = test system: TK-10 renal
ACHN renal = test system: ACHN renal
CAKI-1 renal = test system: CAKI-1 renal
A498 renal = test system: A498 renal
CCRF-CEM leukemia = test system: CCRF-CEM leukemia
MOLT-4 leukemia = test system: MOLT-4 leukemia

Row | SMILES | growth (SK-MEL-2 melanoma) | growth (EKVX NSCLC) | growth (SN12C renal) | growth (UO-31 renal) | growth (TK-10 renal) | growth (ACHN renal) | growth (CAKI-1 renal) | growth (A498 renal) | growth (CCRF-CEM leukemia) | growth (MOLT-4 leukemia)
1 | N#CC1=C(c2cccs2)Nc2c(c(-c3ccccc3)nn2-c2ccccc2)C12C(=O)Nc1ccc(Br)cc12 (stereo not given) | -17.2% (active) | 7.42% (active) | -13.7% (active) | 6.38% (active) | 12.1% | -11% (active) | 9.64% (active) | -10.8% (active) | 1.86% (active) | -3.33% (active)
2 | C#CCCCNCCNc1ccnc2cc(Cl)ccc12 | 98.1% | 70.3% | 74.2% | 60.8% | 82.9% | 87.7% | 44.5% | 108% | 77.6% | 65.1%
3 | COc1cc2cc(C(=O)N3C[C@@H](CCl)c4c3cc(OC(=O)N(CCC(=O)N3CCN(C)CC3)C3CCCCC3)c3ccccc43)[nH]c2c(OC)c1OC | -82.4% (active) | -78.8% (active) | -82.8% (active) | -73.2% (active) | -71.3% (active) | -84.6% (active) | -79.1% (active) | -19.9% (active) | -34.3% (active) | -19.8% (active)
4 | Nc1cc(-c2c[nH]c3ccc(Cl)cc23)nc2cc(-c3c[nH]c4ccccc34)nn12 | -45.8% (active) | -23.7% (active) | 6.54% (active) | -4.79% (active) | -7.78% (active) | 0.126% (active) | -19.1% (active) | -14% (active) | -16.6% (active) | -27.4% (active)
5 | C/C(=N/O)c1ccc(NC(=O)CSc2nnc(-c3ccc(-c4nc5ccc(Cl)cc5[nH]4)cc3)o2)cc1 | -26% (active) | 13.4% | -33.9% (active) | 104% | 99.5% | 45.5% | 60.2% | 160% | 34.5% | 2.09% (active)
6 | CN(C)CCCNC(=S)Nc1ccc(/C=C/c2ccc(Cl)cc2)cc1 | -85.4% (active) | -35.1% (active) | -100% (active) | -95.8% (active) | -87.9% (active) | -97.6% (active) | -77.3% (active) | -47.7% (active) | -16.9% (active) | 0.54% (active)
7 | O=C1NC(=S)/C(=C/c2cn(-c3ccccc3)nc2-c2ccccc2)S1 | -4.17% (active) | 2.24% (active) | 16% | 16.7% | 34.3% | 20.1% | 28.3% | -4.62% (active) | 30.9% | 33.5%
8 | O=C(CSc1nnc(-c2ccc(-c3nc4ccc(Cl)cc4[nH]3)cc2)o1)Nc1ccc(Br)cc1 | 5.03% (active) | 41.9% | -22.3% (active) | 36.6% | 75.9% | -69.1% (active) | -25.1% (active) | 162% | 9.42% (active) | 13.9%
9 | C#CCN(C)CCCOc1ccc(N(C)C(=O)c2cc(C(C)C)c(O)cc2O)cc1Cl | -6.01% (active) | 15.9% | 11.5% | 16.5% | 21.4% | 15.7% | 16.6% | 39.7% | 13.9% | -14% (active)
10 | Clc1ccc(CNc2nc(SCCN3CCOCC3)nc3c2cnn3CC(Cl)c2ccc(Br)cc2)cc1 (stereo not given) | 33.6% | 31.8% | 42.7% | 28.5% | 68.7% | 23.5% | 45% | 106% | 19.7% | -22.7% (active)
11 | CCOc1ccc2[nH]c(=O)c(C(c3nnnn3CC3CCCO3)N3CCN(Cc4ccccc4)CC3)cc2c1 (stereo not given) | 102% | 86.9% | 88.2% | 99.9% | 114% | 61.2% | 76.3% | 76% | 93.7% | 101%
12 | COc1cccc(NC(=O)c2ccc(NC(=O)CCl)s2)c1 | 79.6% | 95% | -14.4% (active) | 62.1% | 54.8% | 66.4% | 53.8% | 108% | 1.03% (active) | -7.31% (active)
13 | Fc1ccc(Nc2nnc(-c3c[nH]c4ccccc34)o2)cc1 | 96.7% | 56.5% | 56.2% | 44.4% | 123% | 77.5% | 67.8% | 133% | 16.3% | 29.6%
14 | O=C(Cn1c(/C=C/c2ccc([N+](=O)[O-])cc2)nc2ccccc2c1=O)Nc1ccccc1 | 74.7% | 79.9% | 61.6% | 90.4% | 95.3% | 47.8% | 57.3% | 143% | 101% | 107%
15 | OC1CCC(Cn2c(C(F)(F)F)cc3c(Cl)ncnc32)CC1 (stereo not given) | -89.4% (active) | 65.7% | 18.5% | -80.2% (active) | 105% | -86.5% (active) | 53.1% | 119% | -7.23% (active) | -43.5% (active)
16 | CCCCCCCCCc1ccc(C(=O)Nc2cc(C)ccc2C(=O)OC)cc1 | 111% | 109% | 101% | 98.4% | 121% | 109% | 98.8% | 128% | 87.9% | 97.5%
17 | C[C@H](NC(=O)c1ccc2c(-c3ccc(C(F)(F)F)cc3)cccc2c1)c1ccccn1 | 67.2% | 22.8% | 42% | 13.6% | 42.6% | 41.1% | 38.8% | 72.5% | 38.6% | 19.4%
18 | Cc1nn(-c2ccccc2)c2nc(C)n(C(=O)N/N=C/c3cccc([N+](=O)[O-])c3)c(=O)c12 | 92.9% | 49.3% | 94.4% | 81.4% | 138% | 91% | 90.8% | 136% | 71.2% | 79.2%
19 | COc1c(B(O)O)cccc1-c1nc2ccc3cn[nH]c3c2c2c1CCCC2 | 108% | 49.3% | 50.6% | 23.6% | 12% | 27.3% | -11.3% (active) | -2.36% (active) | 39.6% | 47.7%
20 | Cc1nc(Nc2ccccn2)sc1C1=NNC(c2ccccc2F)C1 (stereo not given) | 62.1% | 72.4% | 57.9% | 48% | 119% | 56.5% | 61.8% | 101% | 19.1% | 25.4%
21 | C[C@H]1[C@@H](CC(=O)N[C@@H](Cc2coc3ccccc23)B(O)O)O[C@@H]2OC3(C)CC[C@H]4[C@H](C)CC[C@@H]1[C@@]24O3 | -20.7% (active) | 28.2% | 6% (active) | 12.4% | 1.76% (active) | 6.94% (active) | 15.5% | 44.5% | -0.752% (active) | 14.2%
22 | NC(=Nc1ccc(OCCCCCCCCn2cnnn2)cc1)c1ccccc1 | 21% | 40% | 27% | 41.6% | 64.8% | 32.3% | 35.2% | 114% | 19.6% | 20.9%
